The target of test [1] is Calcium and integrin-binding protein 1 (Homo sapiens) (UniProt Q99828). Put plainly: Primary qHTS for Identification of Calcium Integrin Binding Protein 1 (CIB1) Competitor (AID 1508620).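 Also: GST tagged CIB1 binding a fluorescein labelled alphaIIb integrin peptide tracer; top concentration of the series differs between compounds.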 The method, boiled down:
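CIB1-GST (1 uM final) and compound incubated 15 min at room temperature before adding FITC-alphaIIb peptide tracer (100 nM final). Competition for binding read by fluorescence polarization (ex 480, em 540) after another 15 min at room temperature.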

Test [2] can be described thus: Primary qHTS for small molecule stabilizers of the endoplasmic reticulum resident proteome: Secreted ER Calcium Modulated Protein (SERCaMP) assay (AID 1508630). The method, boiled down: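 GLuc-SERCaMP-expressing SH-SY5Y cells, pretreated 16 h with compound, are challenged with thapsigargin to empty ER calcium stores; after 4 h, coelenterazine is added directly to the medium and luminescence is imaged.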
(In general: qHTS replaces the single test concentration by a dilution series.)

Test [3] is described as follows: A High-Content qHTS Against Drug Library for the Identification of Small Molecules that Inhibit DYT1 Early Onset Primary Dystonia-Associated Cell Pathology (AID 1645839; calls by dose curve; also: series mostly up to about 46 µM). The method, boiled down: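 In this high-content image screen, delE TorsinA mislocalization in inducible Flp-In 293 cells is scored as %pathology, with cell count serving as the counterscreen. Compound exposure lasts 48 h under tetracycline induction in reduced-serum medium.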

Test [4] deals with Cytochrome P450 2D6 (Homo sapiens) (UniProt P10635). Put plainly: Cytochrome P450 family 2 subfamily D member 6 (CYP2D6) small molecule antagonists: luciferase biochemical (cell-free) qHTS assay (AID 1645840; active = well fitted curve in the direction sought with a large enough effect in the repeat runs; an effect the other way counts as inactive or inconclusive; also: nearly all actives have a fitted effect of over 55% in size; also: potency is read from the fitted curve at half-maximal effect). The method, boiled down: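 P450-Glo luminescent screen: recombinant CYP2D6 enzyme–proluciferin substrate mix preincubated with compound 10 min at room temperature, then NADPH regeneration added for 1 h at room temperature. Detection reagent added for 20 min; luciferin light read as relative luminescence units.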
Sequence of Cytochrome P450 2D6 (Homo sapiens) (P10635 whole entry, looked up): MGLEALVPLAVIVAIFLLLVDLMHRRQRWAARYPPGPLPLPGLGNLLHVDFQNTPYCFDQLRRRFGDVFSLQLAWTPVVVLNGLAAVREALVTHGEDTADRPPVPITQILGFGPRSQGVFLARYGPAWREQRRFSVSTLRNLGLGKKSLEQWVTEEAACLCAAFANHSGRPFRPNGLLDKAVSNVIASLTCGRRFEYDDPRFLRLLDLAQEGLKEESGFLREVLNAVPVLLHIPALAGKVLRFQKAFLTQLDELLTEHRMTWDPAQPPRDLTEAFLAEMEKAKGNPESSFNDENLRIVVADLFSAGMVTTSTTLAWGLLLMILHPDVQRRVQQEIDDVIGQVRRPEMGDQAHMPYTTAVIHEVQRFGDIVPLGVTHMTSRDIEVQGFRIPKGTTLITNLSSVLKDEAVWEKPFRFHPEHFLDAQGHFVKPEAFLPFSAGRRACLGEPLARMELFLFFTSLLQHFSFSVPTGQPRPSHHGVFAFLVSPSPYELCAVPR

Test [5] addresses Cytochrome P450 2C9 (Homo sapiens) (UniProt P11712). The test can be described thus: Cytochrome P450 family 2 subfamily C member 9 (CYP2C9) small molecule antagonists: luciferase biochemical (cell-free) qHTS assay (AID 1645842; active = well fitted curve in the direction sought with a large enough effect in the repeat runs; an effect the other way counts as inactive or inconclusive; also: nearly all actives have a fitted effect of over 55% in size; also: potency is read from the fitted curve at half-maximal effect). A digest of the protocol: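 Luminescence, after 20 min with luciferin detection reagent, reflected CYP2C9 turnover during a 1 h NADPH-driven reaction at 37C. Enzyme-substrate mix contained 0.4% bovine serum albumin and was preincubated with compound 10 min at room temperature.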

For test [6], the target named is Cytochrome P450 3A4 (Homo sapiens) (UniProt P08684). Put plainly: Cytochrome P450 family 3 subfamily A member 4 (CYP3A4) small molecule antagonists: luciferase qHTS assay (AID 1645841; active = well fitted curve in the direction sought with a large enough effect in the repeat runs; an effect the other way counts as inactive or inconclusive; also: nearly all actives have a fitted effect of over 45% in size). The method, boiled down:
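Luminescent CYP3A4 activity readout: compounds plus enzyme-substrate mix 10 min at room temperature, reaction started with NADPH regenerating system for 1 h, stopped with detection reagent, read after 20 min. Ketoconazole served as control.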

In PubChem BioAssay (NCATS) one finds outcome and Potency data, which are given here for 30 compounds.

SMILES strings stand for the structures. Several values for one entry are separate records, joined by “and”; a condition that tells them apart may be missing. Equal values may be shown once. Results filed as inconclusive are left out. A number with no mark means an inactive call. Activity calls are given as the source filed them. Unless noted, calls follow the shape of the dose curve; as a rule, active = well fitted curve in the direction sought with a large enough effect; inconclusive = small, poorly fitted or top-dose-only effect, or another doubt; inactive = no such curve, though single readings can be large; an effect the other way counts as inactive or inconclusive.

Sequence of Calcium and integrin-binding protein 1 (Homo sapiens) (Q99828 whole entry, looked up): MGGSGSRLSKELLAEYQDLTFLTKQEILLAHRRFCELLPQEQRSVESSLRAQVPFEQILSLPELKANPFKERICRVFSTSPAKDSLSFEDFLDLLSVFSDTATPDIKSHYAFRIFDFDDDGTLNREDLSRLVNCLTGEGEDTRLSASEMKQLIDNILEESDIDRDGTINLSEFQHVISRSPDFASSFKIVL
Sequence of Cytochrome P450 3A4 (Homo sapiens) (P08684 whole entry, looked up): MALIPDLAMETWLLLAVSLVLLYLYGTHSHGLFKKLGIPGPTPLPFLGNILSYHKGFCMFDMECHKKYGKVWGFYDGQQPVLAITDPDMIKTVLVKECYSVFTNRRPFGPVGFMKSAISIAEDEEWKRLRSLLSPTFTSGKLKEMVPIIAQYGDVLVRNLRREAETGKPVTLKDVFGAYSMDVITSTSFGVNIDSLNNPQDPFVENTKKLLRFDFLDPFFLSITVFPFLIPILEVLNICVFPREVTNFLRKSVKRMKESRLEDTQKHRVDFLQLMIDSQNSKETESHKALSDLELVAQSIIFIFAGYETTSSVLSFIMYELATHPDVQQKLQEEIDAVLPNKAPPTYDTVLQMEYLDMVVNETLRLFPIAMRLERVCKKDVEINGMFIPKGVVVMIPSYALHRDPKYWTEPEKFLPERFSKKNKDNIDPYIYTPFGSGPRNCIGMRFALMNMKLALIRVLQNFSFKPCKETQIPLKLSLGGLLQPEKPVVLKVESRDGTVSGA
Sequence of Cytochrome P450 2C9 (Homo sapiens) (P11712 whole entry, looked up): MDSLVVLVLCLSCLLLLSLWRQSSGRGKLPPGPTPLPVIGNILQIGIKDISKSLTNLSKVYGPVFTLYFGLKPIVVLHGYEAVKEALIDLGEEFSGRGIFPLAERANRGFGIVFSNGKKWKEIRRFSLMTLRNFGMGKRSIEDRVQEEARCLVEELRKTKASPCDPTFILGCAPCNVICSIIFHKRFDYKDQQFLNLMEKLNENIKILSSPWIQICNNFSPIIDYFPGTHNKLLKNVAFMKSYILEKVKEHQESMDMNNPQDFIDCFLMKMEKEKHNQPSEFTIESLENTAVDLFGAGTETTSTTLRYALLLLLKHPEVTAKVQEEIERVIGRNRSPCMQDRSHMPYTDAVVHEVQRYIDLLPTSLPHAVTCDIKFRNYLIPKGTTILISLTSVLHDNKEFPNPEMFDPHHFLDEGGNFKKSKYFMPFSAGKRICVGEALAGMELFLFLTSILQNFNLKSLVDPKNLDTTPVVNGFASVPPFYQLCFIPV

Take `O=C(O)COc1nc(Cl)c(Cl)cc1Cl`: the outcome in test [1] was inactive. The Potency entry in test [2], in test [3], in test [4] and in test [5] was “inactive” each time.
For `O=S(=O)(c1ccc(Cl)cc1)c1ccc(Cl)cc1`, in test [1], the result was inactive. Besides, the Potency result in test [2] and in test [3] was “inactive” throughout. Also, the Potency in test [5] was 27.8 µM (active).
As to `CCO/N=C(\CC)C1=C(O)CC(c2c(C)cc(C)cc2C)CC1=O` (stereo unspecified), the result in test [1] was inactive. Also, the Potency entry in test [2] and in test [3] was “inactive” each time. Further, the Potency in test [5] was 4.48 µM (active).
As for `O=C(Oc1ccc([N+](=O)[O-])cc1)N1CCN(Cc2cccc(Oc3ccccc3)c2)CC1`, the outcome in test [1] was inactive. Also, the Potency entry in test [2] is “inactive”. The Potency is 2.68 µM (active) in test [4] and 19 µM (active) in test [5].
Regarding `CC(C)N(CCNC(=O)CN1CCCC1=O)C(C)C`, the outcome in test [1] was inactive. For the same compound, the Potency result in test [2], in test [4] and in test [5] was “inactive” each time.
In the case of `O=S(=O)(O)C(F)(F)C(F)(F)C(F)(F)C(F)(F)C(F)(F)C(F)(F)C(F)(F)C(F)(F)F`, the result in test [1] was inactive. The Potency entry in test [2] and in test [4] was “inactive” in each case. Also, the Potency in test [5] is 0.564 µM (active).
Take `CCN1CCN(C(=O)Cc2ccc(Nc3ncc(F)c(Nc4ccc(C(=O)Nc5ccccc5Cl)cc4)n3)cc2)CC1`: the outcome in test [1] was inactive. Besides, the Potency result in test [2] and in test [4] was “inactive” in each case. In addition, the Potency in test [5] is 1.9 µM (active).
In the case of `CC1(C)CC/C(=C/c2ccc(Cl)cc2)C1(O)Cn1cncn1` (stereo unspecified), in test [1], the outcome was inactive. Besides, the Potency result in test [2] and in test [3] was “inactive” in each case. The figures for the Potency in test [4] and in test [5] were 9.41 µM (active) and 0.611 µM (active), respectively.
On to `CC(C)(C)C(O)C(Oc1ccc(Cl)cc1)n1cncn1` (stereo unspecified), for which, in test [1], the result was inactive. The Potency entry in test [2] and in test [3] was “inactive” throughout. In addition, the Potency in test [5] is 21.2 µM (active).
For `Cc1ccccc1-n1c(Cn2ncc3c(N)ncnc32)nc2cccc(C)c2c1=O`, the result in test [1] was inactive. For the same compound, the Potency result in test [2] and in test [4] was “inactive” each time. Moreover, the Potency in test [5] was 13.5 µM (active).
As for `O=[N+]([O-])c1cc([N+](=O)[O-])c2ccccc2c1`, in test [1], the outcome was inactive. The Potency result in test [2], in test [3], in test [4] and in test [5] was “inactive” each time.
As to `ClC1=C(Cl)[C@]2(Cl)[C@@H]3[C@@H]4C[C@@H]([C@H]5O[C@@H]45)[C@@H]3[C@@]1(Cl)C2(Cl)Cl`, the outcome in test [1] was inactive. The Potency result in test [2] and in test [4] was “inactive” in each case.
`O=C(NCC1CCOCC1)c1cnc(Nc2ccc(Cl)cc2Cl)nc1C(F)(F)F`: the outcome in test [1] was inactive. The Potency result in test [2], in test [4] and in test [6] was “inactive” in each case.
With `Nc1ccc(Sc2ccc(N)cc2)cc1`, the result in test [1] was inactive. Moreover, the Potency result in test [2] is “inactive”. Also, the Potency in test [4] is 24.5 µM (active); in test [5], 0.92 µM (active).
For `COCC1(CO)C(=O)C2CCN1CC2` (stereo unspecified), in test [1], the result was inactive. Further, the Potency result in test [2], in test [4] and in test [5] was “inactive” in each case.
`CCCCCCCCc1ccc(O)cc1`: the outcome in test [1] was inactive. For the same compound, the Potency result in test [2] was “inactive”. In addition, the Potency in test [4] is 31 µM (active); in test [5] it was 30.1 µM (active).
Regarding `CCCCCCCCCC(CC)c1ccc(S(=O)(=O)O)cc1` (stereo unspecified), in test [1], the result was inactive. The Potency result in test [2] was “inactive”. For the same compound, the Potency is 26.7 µM (active) in test [4] and 7.74 µM (active) in test [5].
Regarding `CC(C)NCC(O)c1ccc([N+](=O)[O-])cc1` (stereo unspecified), the outcome in test [1] was inactive. Moreover, the Potency entry in test [2], in test [3], in test [6] and in test [5] was “inactive” in each case.
As for `O=C(O)CNC(=O)c1c(O)c2ccccc2n(Cc2ccccc2)c1=O`, the outcome in test [1] was inactive. For the same compound, the Potency result in test [2], in test [4] and in test [6] was “inactive” throughout.
As to `O=C(N[C@@H](COc1ccc2[nH]c(=O)[nH]c2c1)c1ccccc1)c1cccn(Cc2ccc(F)c(F)c2)c1=O`, the result in test [1] was inactive. Moreover, in test [2], the Potency entry was “inactive”. In addition, the Potency in test [4] is 4.25 µM (active); in test [5], 0.239 µM (active).
For the compound `CCCCOC(=O)c1ccccc1C(=O)OCc1ccccc1`, the outcome in test [1] was inactive. Also, the Potency entry in test [2] and in test [3] was “inactive” throughout. The Potency in test [5] was 8.2 µM (active).
`COC(=O)c1cncn1C(C)c1ccccc1` (stereo unspecified): the outcome in test [1] was inactive. Moreover, the Potency entry in test [2] and in test [3] was “inactive” each time. Further, the values for the Potency in test [4] and in test [5] were 7.76 µM (active) and 11 µM (active), respectively.
In the case of `CCC(=O)O[C@@H]1C=C2CCC3C(CCC4(C)C3CC[C@@H]4OC(=O)CC)C2CC1` (stereo partly specified), the result in test [1] was inactive. Further, the Potency entry in test [2] and in test [3] was “inactive” throughout. Besides, the Potency in test [5] is 19.5 µM (active).
As to `O=c1[nH]c2ccc(Cl)cc2c(N[C@@H]2CN3CCC2CC3)c1-c1nc2ccccc2[nH]1`, the outcome in test [1] was inactive. The Potency result in test [2] was “inactive”. Further, the Potency in test [4] was 1.69 µM (active) and 2.39 µM (active); in test [5], 10.7 µM (active) and 8.49 µM (active).
For the compound `CSCC[C@@H](NC(=O)[C@@H](Cc1ccccc1)NC(=O)CNC(=O)CNC(=O)[C@@H](N)Cc1ccc(O)cc1)C(=O)O`, the outcome in test [1] was inactive. Besides, the Potency entry in test [2], in test [4] and in test [5] was “inactive” each time.
As to `C=CC(=O)NCNC(=O)C=C`, the outcome in test [1] was inactive. Further, the Potency result in test [2], in test [4] and in test [5] was “inactive” throughout.
In the case of `CC(O)CN1CCN(CC(=O)[O-])CCN(CC(=O)[O-])CCN(CC(=O)[O-])CC1.[Gd+3]` (stereo unspecified), the result in test [1] was inactive. The Potency result in test [2], in test [3], in test [4] and in test [5] was “inactive” throughout.
For the compound `Cc1[nH]nc2ccc(-c3cncc(OC[C@@H](N)Cc4c[nH]c5ccccc45)c3)cc12`, the outcome in test [1] was inactive. The Potency entry in test [2] is “inactive”. In addition, the Potency in test [4] was 3.79 µM (active); in test [5], 0.674 µM (active).
As for `O=C(Nc1ccncc1)C(=O)c1cn(Cc2ccc(Cl)cc2)c2ccccc12`, the outcome in test [1] was inactive. Also, the Potency entry in test [2] and in test [4] was “inactive” each time. For the same compound, the Potency in test [5] was 0.301 µM (active).
As for `O=C(O)COc1ccccc1`, the outcome in test [1] was inactive. The Potency result in test [2], in test [3], in test [4] and in test [5] was “inactive” in each case.
